Tg IFNy HTS: T. gondii growth inhibition with IFN-gamma, primary screen, cell-based. Toxoplasma gondii growth in IFN-gamma-treated host cells; stronger effect = lower value. activity change, negative = inhibition, % (test concentration not listed). 3.8% of 69,000 active. AID 1259416, 2018; in the data active = activity change below about -70%, passing the limit was not always enough;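 also: host cells are HeLa cells infected with Toxoplasma gondii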
Starred values were filed as active, the others as inactive; i = inactive; ! = repeats disagree. Only a selection was taken, and hits are over-represented in it overall.

SMILES | Tg IFNy HTS
NC(=O)c1csc(-c2cccc(C(=O)O)c2)n1 | -2
C#C[C@]1(O)CC[C@H]2[C@@H]3CCc4cc(OC)ccc4[C@H]3CC[C@@]21C | -6
COc1cc2c(cc1OC)C(Cc1ccc(O)cc1)N(C)CC2 (centres undefined) | 6
COCCN1CCC2(CC1)CC(NCc1ccc(C)s1)c1ccccc12 (centres undefined) | -4
COc1cc([C@@H]2c3cc4c(cc3C(OC3OC5COC(C)OC5C(O)C3O)C3OCC(=O)[C@@H]32)OCO4)cc(OC)c1O (some centres undefined) | -81*
Cc1nn(C)c(C)c1CCC(=O)N(C)Cc1nc(-c2ccccc2)no1 | -2
CCn1c(CC2CCN(C(=O)c3cc(C(C)C)nn3C)CC2)n[nH]c1=O | -1
Cc1nn(Cc2nc(-c3ccc(NC(=O)c4cccc(F)c4)cc3)oc2C)c(C)c1C | 49
C=CCN1CCN(C)C(=O)C12CCN(C(=O)c1cccn1C)C2 (centres undefined) | 32
CSc1nc(-c2ccc(Cl)cc2)nc(N)c1-c1ccccc1 | 207
Cc1nc(CC(=O)N2CCCCC2c2[nH]ncc2C)cs1 (centres undefined) | -34
Cc1cn([C@@H]2C[C@@H](O)[C@H](CO)O2)c(=O)[nH]c1=O | 1
CCOC(=O)c1noc2ncn(Cc3nc(-c4ccccc4Cl)oc3C)c(=O)c12 | -4
CCc1[nH]c2ccc(CNc3ncc(F)c(N4CCOCC4)n3)cc2c1C | -48
CC(C)(C)c1ccc(C(=O)NCCc2csc(-c3ccc(F)cc3)n2)cc1 | -46
CN1CCC(N2CCN(C(=O)C3CCCN(c4cnc5nccnc5c4)C3)CC2)CC1 (centres undefined) | 4
COCC1CN(Cc2cnn(C)c2)Cc2nnn(CC3CC3)c21 (centres undefined) | -37
CCCc1nc(NCc2cc(-c3ccc(F)cc3)on2)c2cnn(C)c2n1 | -12
COc1cccc(C(=O)Nc2ccc(-c3nc(Cn4cccn4)c(C)o3)cc2)c1 | -99*
COc1ccccc1C(=O)NCCc1sc(-c2ccc(F)cc2)nc1C | -107*
CS(=O)(=O)c1ccc(-c2ccnc3c(C(F)(F)F)cccc23)cc1 | -7
CN(C)CCCN1c2ccccc2Sc2ccccc21 | -22
CC(=O)c1ccc(N2CCN(Cc3ccc(C)cc3)CC2)nc1 | -3
CCc1ccc(NC(=O)NCC(c2cccnc2)c2cn(C)c3ccccc23)cc1 (centres undefined) | 259
CCc1ccc(Nc2nc(C(=O)NCc3ccc(OC)c(OC)c3)nc3ccccc23)cc1 | -79*
SMILES | Tg IFNy HTS
C=CCC(O)(CC=C)C(N)CCSC (centres undefined) | -15
Cc1ccc(-c2nc(CCNC(=O)c3ccc4c(c3)OCO4)cs2)cc1 | 317
Cc1nnc(SCc2nnc(-c3ccccc3)o2)o1 | 22
COC(=O)Nc1nc2ccc(C(=O)c3cccs3)cc2[nH]1 | -87*
COCC1c2c(cnn2CC2CCOCC2)CCN1Cc1ccc(C)o1 (centres undefined) | 46
O=C(NCc1cccc(Cl)c1)c1ccc2c(c1)CCC(=O)N2Cc1ccccc1 | -100*
COc1cccc(C(=O)N2CCC(Cc3nn(C)cc3C(=O)Nc3nccs3)CC2)c1 | 12
Cc1ccc(S(=O)(=O)N(C)c2cncc(C(=O)N3CCCCCC3)c2)cc1 | -11
O=C(NCCc1csc(-c2ccc(C(F)(F)F)cc2)n1)C(=O)Nc1ccccc1[N+](=O)[O-] | 242
O=C(O)c1ccccc1Nc1cccc(C(F)(F)F)c1 | -73*!
COc1ccc(S(=O)(=O)Nc2ccc3c(c2)C(=O)N([C@@H](C)CO)C[C@H](C)[C@@H](CN(C)S(=O)(=O)c2ccc(Cl)cc2)OCCCC[C@@H](C)O3)cc1 | -113*
Cc1nc(C(N)=O)c2c(n1)n(-c1ccc(F)cc1)c(=O)n2CC(=O)N1CCC(C)CC1 | 3
CN1CCN(C(=O)c2cccc(O)c2)CC1C(=O)O (centres undefined) | -1
CCS(=O)(=O)N1CCC2OCCCC2(COc2ccccn2)C1 (centres undefined) | -2
CC(C)c1cc(N2CCOC(C(F)(F)F)C2)nc(C(F)(F)F)n1 (centres undefined) | -81*
COCCN(Cc1cccs1)C(=O)c1ccc(C)cc1OC | 7
Cc1ccc(C(=O)N2CCc3c([nH]c4ccccc34)C2c2ccc(F)cc2)cc1 (centres undefined) | -19
COc1ccc(S(=O)(=O)N(C)C[C@H]2OCCCC[C@H](C)Oc3ccc(NC(=O)Cc4ccccc4)cc3C(=O)N([C@@H](C)CO)C[C@H]2C)cc1 | -64
CCCN1C(=O)CCc2cc(NC(C)=O)ccc21 | 30
CN1CCN(CCCN2c3ccccc3Sc3ccc(Cl)cc32)CC1 | 2
NC(=O)c1ccc(-c2nc(-c3ccc4c(c3)OCO4)c(-c3ccccn3)[nH]2)cc1 | -62
CCCn1nc(NC(=O)CCC(=O)O)c2cc3cccc(C)c3nc21 | -48
CCOc1ccc(S(=O)(=O)N2CCc3nc(-c4ccccc4)sc3C2)cc1 | 15
COc1cccc(CNc2nc(-c3nnc(-c4cccc(Cl)c4)o3)nc3ccccc23)c1 | -86*
CN(Cc1ccccn1)C1COC2(CCN(c3ncccn3)C2)C1 (centres undefined) | 3
COc1ccccc1C(=O)N1CCc2c([nH]c3ccccc23)C1c1ccccc1 (centres undefined) | 58
Cc1ccc(N2CC3(CCN(C(=O)Cc4ccc(F)cc4)C3)CC2=O)cc1 (centres undefined) | -113*
COc1ccc(NC(=O)Nc2ccc(-c3nc(-c4ccccc4)co3)cc2)cc1 | -23

Screening results (PubChem BioAssay)
